High-throughput results from PubChem BioAssay.
Rows were chosen to be rich in hits. Some 0.49% of all compounds tested hit in one or more screens of this group.
CCT modulator = cytosolic chaperonin activity modulation; 360,000 compounds, 0.3% hits; purified chaperonin ATPase assay, HTRF ADP detection, 30 min; activity change, % (concentration not given with the values), hits read low; AID 651819; in the data active = activity change below about -30%
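TRiC (40 or 20 nM final, by batch activity) in 30 mM Tris pH 7.4, 100 mM KCl, 5 mM MgCl2, 1 mM DTT was treated with compound at 76 uM single dose, then 10 uM ATP, 30 min at 37 °C. ADP was read by HTRF Transcreener.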
Chronic BCR inh = blocks chronic active B-cell receptor signaling | ABC-DLBCL IkBa-CBG/CBR reporter, luminescence ratio, 4 h | Potency, µM (titrated, usually from 46.1 µM), usual class: inhibitors | 340,000 compounds, 0.05% hits; active = well fitted inhibition curve with a large enough effect in the signal ratio, with a control signal flat, not every such curve was filed as active; inconclusive = small, poorly fitted or top-dose-only effect, or effect the other way, or a change in a side signal; the % refers to the signal ratio
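TMD8 human ABC-DLBCL cells with doxycycline-inducible IκBα–green luciferase fusion and unfused red luciferase, in 0.5% FBS medium; compounds up to 46 uM, 4 h at 37C. Green/red luminescence ratio, filter-overlap corrected, fitted to concentration-response curves.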
Tb PFK block = T. brucei PFK enzyme inhibition. Potency, µM (highest dose often 57.5 µM), most hits filed as inhibitors. AID 485367. T. brucei PFK, ADP-Glo luminescence. 330,000 compounds, 0.17% hits; also: nearly all actives have a fitted effect of over 60% in size
Target sequence (O15648 whole entry, looked up): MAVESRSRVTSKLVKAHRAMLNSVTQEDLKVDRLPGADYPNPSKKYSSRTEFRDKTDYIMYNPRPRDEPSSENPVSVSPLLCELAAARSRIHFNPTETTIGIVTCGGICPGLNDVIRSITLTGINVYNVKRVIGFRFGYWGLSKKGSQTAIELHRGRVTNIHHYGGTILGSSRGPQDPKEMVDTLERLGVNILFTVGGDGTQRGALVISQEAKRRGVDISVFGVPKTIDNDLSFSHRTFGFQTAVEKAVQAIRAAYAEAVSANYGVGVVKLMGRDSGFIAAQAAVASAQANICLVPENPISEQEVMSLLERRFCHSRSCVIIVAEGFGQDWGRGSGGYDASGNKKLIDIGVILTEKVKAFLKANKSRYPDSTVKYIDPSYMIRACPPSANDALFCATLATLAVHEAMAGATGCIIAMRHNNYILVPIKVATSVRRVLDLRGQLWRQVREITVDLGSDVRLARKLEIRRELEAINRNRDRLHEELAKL
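ADP-Glo luminescence quantified ADP after 45 min at room temperature, with 1.25 nM T. brucei PFK, 0.1 mM ATP and 0.5 mM fructose-6-phosphate in pH 8.0 TEA buffer. qHTS titrations up to 57 µM; curves classified by quality.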
S-ASM inh = inhibitors of human secretory acid sphingomyelinase. placental ASM, HMU-PC fluorogenic substrate, 60 min. 340,000 compounds, 0.006% hits. Potency, µM (top dose mostly 57.5 µM), actives largely listed as inhibitors
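Human placenta-derived ASM enzyme was preincubated with compound for 10 minutes at room temperature, then given fluorogenic substrate HMU-PC0 (9 uM final) for 60 minutes at 37 °C; a pH 10 stop preceded fluorescence reading at Ex 386/Em 447 nm.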
TCR activator = T cell receptor activation | primary human leukocytes, anti-CD3, IL-2 HTRF, 48 h | AID 504894 | Potency, µM (series often up to 9.22 µM), most hits filed as activators | 330,000 tested, under 10 active
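TCR engagement came from a-CD3 beads alone, with compounds added to primary human leukocytes for 48 hr. Secreted IL-2 bridged europium cryptate- and d2-labelled anti-IL-2 antibodies, giving FRET emission at 665nm after 320nm excitation.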
A number is an active result; i = inactive; ? = inconclusive; nt = no result given; [ ] = another dose, or the depositor's remark. Unless noted, calls follow the shape of the dose curve; as a rule, active = well fitted curve in the direction sought with a large enough effect; inconclusive = small, poorly fitted or top-dose-only effect, or another doubt; inactive = no such curve, though single readings can be large; an effect the other way counts as inactive or inconclusive.

SMILES | CCT modulator | Chronic BCR inh | Tb PFK block | S-ASM inh | TCR activator
Clc1ccc(-c2c[n+](Cc3ccc(Cl)c(Cl)c3)c3n2CCC3)cc1 | nt | ? | 12µM | nt | i
Cc1ccc(-n2cnc3scc(-c4cccs4)c3c2=O)cc1 | i | i | i | i | i
Cc1ccc(C(=O)Nn2cnc3scc(-c4cccs4)c3c2=O)c(O)c1 | -47 | i | i | i | i
O=C(NCC(c1ccco1)N1CCCC1)c1cccc(S(=O)(=O)N2CCCCC2)c1 (stereo unspecified) | i | nt | nt | nt | nt
COCCNS(=O)(=O)c1ccc(-c2ccc(Cl)cc2)cc1 | -40 | i | i | i | i
Cc1ccc(Cn2c(CN3CCC(C(=O)NCCc4ccccc4)CC3)cc3ccccc32)cc1 | nt | i | nt | nt | nt
Cc1occc1C(=O)N(Cc1nc(-c2ccccc2)no1)C(C)C | -72 | i | i | i | i
COc1cc2c(cc1OC)C(COc1ccc(C(C)C)cc1)N(C(=O)c1ccc(S(=O)(=O)N3CCCC3)cc1)CC2 (stereo unspecified) | nt | i | nt | nt | nt
O=[N+]([O-])c1cc(/C=N\Nc2nccs2)ccc1O | nt | i | 9.5µM | nt | nt
COC(=O)C(O)(NC(=O)NC(C)=O)C(F)(F)F (stereo unspecified) | -56 | i | i | i | i
CCCC(=O)OCCNc1cc(Sc2nc3ccccc3[nH]2)c2nonc2c1[N+](=O)[O-] | i | ? | 21µM | i | i
Cc1cc2c(s1)c1c(C)nn(Cc3ccc(F)cc3)c(=O)c1n2C | nt | i | i | nt | nt
O=C(Cc1c[nH]c2ccccc12)NCc1ccc2c(c1)OCO2 | -38 | ? | i | i | i
COc1ccc(/C=N/NC(=O)c2ccc(CSc3nc(C)cc(C)n3)cc2)cc1O | i | 16µM | i | i | i
CCN(Cc1nc(-c2ccccc2)no1)C(=O)c1ccoc1C | i | i | i | i | i
COc1ccc(/C=N/NC(=O)c2ccc(CSc3nc(C)cc(C)n3)cc2)c(OC)c1OC | i | i | i | i | i
COc1ccccc1CN1C(=O)CN(C2CCCCCC2)C(=O)C1c1ccc(C)cc1 (stereo unspecified) | nt | i | nt | nt | nt
Oc1ccc(COC2CCN(Cc3ccccc3)C2)c2cccnc12 (stereo unspecified) | nt | ? | i | nt | nt
Cc1ccn2c(NC3CCCC3)c(-c3ccccn3)nc2c1 | -93 | i | i | i | i
CC1Oc2ccccc2C=C1/C=C1/SC(N2CCOCC2)=NC1=O (stereo unspecified) | -39 | ? | i | i | i
COC(=O)C1=C(C)N(Cc2ccccc2)C(=NCC2CC2)N[C@H]1c1ccc(Br)cc1 | nt | ? | i | nt | nt
COc1ccc(C2C(=O)N(C3CCC(C)CC3)CC(=O)N2C2CCCC2)cc1OC (stereo unspecified) | nt | i | nt | nt | nt
COc1ccc([C@]23Cc4cc(OC)c(OC)cc4C(O2)c2c(cc(C)n(Cc4ccccc4)c2=O)O3)cc1 | nt | ? | i[11.5 µM] | nt | nt
COc1cccc(N2C(=O)N(CC(=O)NCc3cccc(OC)c3OC)c3ccccc3S2(=O)=O)c1 | nt | i | nt | nt | nt
O=C(Oc1cccc2cccnc12)c1ccco1 | i | 23µM | i | i | i
SMILES | CCT modulator | Chronic BCR inh | Tb PFK block | S-ASM inh | TCR activator
COC(=O)c1ccc(OCC2c3cc(OC)c(OC)cc3CCN2C(=O)Cc2ccccc2)cc1 (stereo unspecified) | nt | i | nt | nt | nt
CCOCCCNC(=O)C(c1ccc(OC)cc1)N(Cc1ccc2c(c1)OCO2)C(=O)c1cnccn1 (stereo unspecified) | -65 | ? | i | i | nt
CCC1CCCCN1C(=O)Cn1c(=O)n(-c2ccccc2C(F)(F)F)c(=O)c2c(C)c(C(=O)N(C)C)sc21 (stereo unspecified) | nt | i | nt | nt | nt
COc1ccc(Nc2cc3n(c(=O)n2)CCc2cc(OC)c(OC)cc2-3)c(C)c1 | i | 18µM | i | i | i
Cc1ccc(NC(=O)Cn2cnc3c2c(=O)n(C)c(=O)n3C)cc1C | nt | i | nt | nt | nt
O=C1CC(=O)N(Cc2ccco2)C(=O)N1 | i | i | 24µM | i | i
CN(Cc1ccco1)c1ncnc2ccc(-c3ccc4c(c3)OCCO4)cc12 | nt | ? | i | nt | nt
CC(/C=C/c1ccccc1)=N\Nc1nc(-c2ccccc2)cs1 | -70 | ? | i | i | i
Cc1ccc(S(=O)(=O)NCC(c2cccnc2)N2CCc3ccccc32)cc1 (stereo unspecified) | -49 | i | i | i | i
CCCSc1nnc(Sc2nnnn2-c2ccccc2)s1 | i | 9.2µM | i | i | i
O=C(Oc1cccc2cccnc12)c1ccc(Br)o1 | i | i | i | i | i
O=C(COc1ccc(F)cc1)NC1CC(=O)N(c2ccc3c(c2)OCCO3)C1 (stereo unspecified) | nt | i | nt | nt | nt
Cn1c(SCc2cccc([N+](=O)[O-])c2)nc2ccccc2c1=O | -39 | i | i | i | i
CCOC(=O)c1ccc(N2C(=O)C3CC=CCC3C2=O)cc1 (stereo unspecified) | -46 | i | i | i | i
COC(=O)c1ccc(OCC2c3cc(OC)c(OC)cc3CCN2C(=O)c2ccc(F)cc2)cc1 (stereo unspecified) | nt | i | nt | nt | nt
O=C1C(c2cc(=O)c3ccccc3[nH]2)=C(O)c2ccccc21 | i | ? | i | i | i
COCc1nn2c(N)c(-c3ccccc3)cnc2c1-c1ccccc1 | -44 | i | i | i | i
Cc1ccc(-c2ccc(=O)n(CC(=O)NCCc3ccc(Cl)cc3)n2)cc1 | nt | i | nt | nt | nt
Cn1c(SCC(=O)Nc2ccc(N3CCOCC3)cc2)nnc1-c1ccccc1F | i | i | i | i | i
Cc1cc(F)ccc1S(=O)(=O)NCC(c1cccnc1)N1CCc2ccccc21 (stereo unspecified) | i | ? | i | i | i
O=C1N=C(N2CCOCC2)S/C1=C/c1cccs1 | i | i | i | i | i
COCCn1c(SCc2cccc([N+](=O)[O-])c2)nc2ccccc2c1=O | i | i | i | i | i
CC(C)=NNc1nc(-c2ccccc2)cs1 | i | ? | i | i | i
COc1cccc(-n2c([S-])c(C(=O)Nc3ccc(S(=O)(=O)N4CCOCC4)cc3)[n+]3cc(C(N)=O)ccc23)c1 | -41 | i | i | i | i
CCCCN(CC)CCCNC(=O)c1ccc2c(c1)NC(=O)CN2C | nt | i | nt | nt | nt
SMILES | CCT modulator | Chronic BCR inh | Tb PFK block | S-ASM inh | TCR activator
COCc1nn2c(N)c(C#N)cnc2c1-c1ccccc1 | i | i | i | i | i
COCCCNC(=O)CSc1nc2cc3c(cc2c(=O)n1CCCCCC(=O)NCc1ccc2c(c1)OCO2)OCO3 | nt | i | nt | nt | nt
COc1ccccc1-c1c(C)oc2c(CN3CCN(CCO)CC3)c(O)ccc2c1=O | -52 | i | i | i | i
CN(C)c1cccc(C(=O)NCc2ccc3c(c2)OCO3)c1 | -40 | ? | i | i | i
COc1ccc2sc(N(Cc3cccnc3)C(=O)C3CCCCC3)nc2c1 | nt | i | nt | nt | nt
C=CCN1C(=O)/C(=C\c2cccc(OC(=O)c3ccco3)c2)SC1=S | i | i | i | i | i
CC(=O)NC(c1ccco1)c1cc(Br)c2cccnc2c1O (stereo unspecified) | nt | ? | i | nt | nt
CCOCCCNC(=O)C(c1ccc(OC)cc1)N(Cc1ccc2c(c1)OCO2)C(=O)c1ccccn1 (stereo unspecified) | i | i | i | i | i
